Data: PubChem BioAssay AID1159580 (chemical genetic matrix, 2015)
“And” between values parts separate entries of the source, which are not always exact repeats. Identical values can stand only once. The campaign covered roughly 5,500 compounds. About 2,000 (36%) were called active. Another 18% or so got no clear call; they are omitted. Cut-off read from the data, not from the text of the source: active = normalized growth mostly below about 0.91 (no sharp cut-off); inconclusive = no clear call, values can overlap the other calls; inactive = mostly above about 0.92. This is one part of the list.

Assay: chemical genetic growth profiling, strain panel (AID 1159580);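 note: tested at 20 µM; growth read once vehicle control cultures reached saturation at 30 °C; 1 = growth at the plate median or of vehicle wells; lower values mean less growth of the strain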
Details: S. cerevisiae deletion strains, growth OD

Measured: normalized growth

CCOc1nc2cccc(C(=O)OC(C)OC(=O)OC3CCCCC3)c2n1Cc1ccc(-c2ccccc2-c2nn[nH]n2)cc1 (configuration not stated)
active: locus YDR137W, strain rgp1, hits give low values 0.824
inactive: locus YAL013W, strain DEP1, hits give low values 1 | locus YAL021C, strain ccr4, hits give low values 1 | locus YAL026C, strain drs2, hits give low values 1.03 | locus YAL030W, strain snc1, hits give low values 1.02 | locus YBL061C, strain skt5, hits give low values 1.01 | locus YBR009C, strain hhf1, hits give low values 0.998 | locus YBR021W, strain FUR4, hits give low values 1.03 | locus YBR023C, strain chs3, hits give low values 1.03 | locus YBR171W, strain sec66, hits give low values 1.05 | locus YBR229C, strain ROT2, hits give low values 0.996 | locus YBR231C, strain swc5, hits give low values 1.01 | locus YBR279W, strain paf1, hits give low values 1.02 | locus YCL011C, strain gbp2, hits give low values 1.02 | locus YCL016C, strain dcc1, hits give low values 1.01 | locus YCL029C, strain bik1, hits give low values 1.01 | locus YCL061C, strain MRC1, hits give low values 1.02 | locus YCL069W, strain vba3, hits give low values 1.05 | locus YCR088W, strain abp1, hits give low values 1.03 | locus YDL005C, strain med2, hits give low values 1.03 | locus YDL035C, strain GPR1, hits give low values 0.977 | locus YDL040C, strain nat1, hits give low values 1.02 | locus YDL074C, strain BRE1, hits give low values 0.96 | locus YDL101C, strain DUN1, hits give low values 0.998 | locus YDL134C, strain PPH21, hits give low values 1.01 | locus YDL185W, strain tfp1, hits give low values 0.999 | locus YDL192W, strain arf1, hits give low values 1 | locus YDR001C, strain nth1, hits give low values 1.03 | locus YDR069C, strain doa4, hits give low values 1.04 | locus YDR101C, strain arx1, hits give low values 1 | locus YDR150W, strain NUM1, hits give low values 1.01 | locus YDR159W, strain sac3, hits give low values 1 | locus YDR162C, strain NBP2, hits give low values 0.983 | locus YDR195W, strain ref2 0.994 | locus YDR297W, strain sur2, hits give low values 0.994 | locus YDR318W, strain mcm21, hits give low values 0.995 | locus YDR334W, strain swr1, hits give low values 1.03 | locus YDR335W, strain msn5, hits give low values 1.03 | locus YDR388W, hits give low values 1 | locus YDR392W, strain spt3, hits give low values 0.996 | locus YDR502C, strain sam2, hits give low values 0.997 | locus YEL003W, strain gim4, hits give low values 1.03 | locus YEL037C, strain rad23, hits give low values 1.02 | locus YEL061C, strain CIN8 (second series), hits give low values 1.02 | locus YEL061C, strain CIN8, hits give low values 1 | locus YER015W, strain faa2, hits give low values 1.02 | locus YER016W, strain bim1, hits give low values 1.02 | locus YER110C, hits give low values 0.997 | locus YER111C, strain swi4, hits give low values 1.04 | locus YER155C, strain BEM2 (second series), hits give low values 1.07 | locus YER155C, strain BEM2, hits give low values 1.01 | locus YER167W, strain BCK2, hits give low values 0.986 | locus YFR010W, strain ubp6, hits give low values 1.04 | locus YGL078C, strain dbp3, hits give low values 1.01 | locus YGL086W, strain mad1, hits give low values 0.997 | locus YGL167C, strain pmr1, hits give low values 1.03 | locus YGL173C, strain kem1, hits give low values 1.03 | locus YGL227W, strain vid30, hits give low values 1.02 | locus YGL240W, strain doc1, hits give low values 1.02 | locus YGL248W, strain PDE1, hits give low values 1.01 | locus YGL253W, strain hxk2, hits give low values 1.04 | locus YGR078C, strain PAC10, hits give low values 0.988 | locus YGR135W, strain pre9, hits give low values 1 | locus YGR229C, strain SMI1, hits give low values 0.851 | locus YGR252W, strain gcn5, hits give low values 0.972 | locus YHR013C, strain ard1, hits give low values 1.03 | locus YHR027C, strain rpn1, hits give low values 1.01 | locus YHR030C, strain SLT2, hits give low values 0.996 and 0.96 | locus YHR079C, strain IRE1 (second series), hits give low values 0.996 | locus YHR079C, strain IRE1, hits give low values 0.957 | locus YHR094C, strain hxt1, hits give low values 0.995 | locus YHR129C, strain ARP1, hits give low values 1.01 | locus YHR142W, strain chs7, hits give low values 1.04 | locus YHR200W, strain rpn10, hits give low values 0.998 | locus YIL066C, strain RNR3, hits give low values 1.01 | locus YIL073C, strain SPO22, hits give low values 1.07 | locus YIL125W, strain kgd1, hits give low values 0.989 | locus YIR030C, strain dcg1, hits give low values 0.996 | locus YJL092W, strain hpr5, hits give low values 1.03 | locus YJL095W, strain BCK1 (second series), hits give low values 1.01 | locus YJL095W, strain BCK1, hits give low values 0.8 and 1.01 | locus YJL115W, strain asf1, hits give low values 1.04 | locus YJL129C, strain trk1, hits give low values 1.04 | locus YJL134W, strain LCB3, hits give low values 1.01 | locus YJL154C, strain vps35, hits give low values 1.03 | locus YJL164C, strain tpk1, hits give low values 1.01 | locus YJL166W, strain qcr8, hits give low values 1.01 | locus YJL168C, strain set2, hits give low values 0.994 | locus YJL187C, strain SWE1 (second series), hits give low values 0.997 | locus YJL187C, strain SWE1, hits give low values 1.01 | locus YJR043C, strain POL32, hits give low values 0.996 | locus YJR066W, strain TOR1, hits give low values 0.93
